Measurements taken from PubChem BioAssay (NCI).
Compounds without any hit were thinned out: in the full panel of roughly 83,000, 20% have a hit.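 Cell lines were cultured in 96-well plates, exposed to a single compound concentration, and assessed for percent growth 48 hours later.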 A number with no mark means an inactive call. The source made the active and inactive calls. Rule for the calls: active = growth percent below 10; inactive = the rest.

Tests used:
Assay in all cases: NCI-60 one-dose screen, 48 h (100 = growth as untreated, 0 = no growth, -100 = all killed)
Conditions in all cases: 10 µM unless noted
DU-145 prostate = tested on: DU-145 prostate
K-562 leukemia = tested on: K-562 leukemia
MALME-3M melanoma = tested on: MALME-3M melanoma
MDA-MB-231 breast = tested on: MDA-MB-231 breast
RXF 393 renal = tested on: RXF 393 renal
SF-268 CNS = tested on: SF-268 CNS
SF-295 CNS = tested on: SF-295 CNS
SF-539 CNS = tested on: SF-539 CNS
UACC-257 melanoma = tested on: UACC-257 melanoma
M14 melanoma = tested on: M14 melanoma
HCT-15 colon = tested on: HCT-15 colon
HT29 colon = tested on: HT29 colon
SNB-75 CNS = tested on: SNB-75 CNS
SNB-19 CNS = tested on: SNB-19 CNS
U251 CNS = tested on: U251 CNS
PC-3 prostate = tested on: PC-3 prostate
SK-MEL-5 melanoma = tested on: SK-MEL-5 melanoma
UACC-62 melanoma = tested on: UACC-62 melanoma
LOX IMVI melanoma = tested on: LOX IMVI melanoma
SK-MEL-28 melanoma = tested on: SK-MEL-28 melanoma

SMILES	growth (DU-145 prostate)	growth (K-562 leukemia)	growth (MALME-3M melanoma)	growth (MDA-MB-231 breast)	growth (RXF 393 renal)	growth (SF-268 CNS)	growth (SF-295 CNS)	growth (SF-539 CNS)	growth (UACC-257 melanoma)	growth (M14 melanoma)	growth (HCT-15 colon)	growth (HT29 colon)	growth (SNB-75 CNS)	growth (SNB-19 CNS)	growth (U251 CNS)	growth (PC-3 prostate)	growth (SK-MEL-5 melanoma)	growth (UACC-62 melanoma)	growth (LOX IMVI melanoma)	growth (SK-MEL-28 melanoma)
O=C(OCc1ccc2c(Cl)cc(Cl)c(O)c2n1)N1CCNCC1	47.7%	19.1%	64.6%	54.3%	45.4%	35%	24.2%	52.4%	40.5%	43.6%	18.5%	80.6%	48.4%	37%	16.2%	29.8%	35.7%	24.5%	32.7%	70.4%
Oc1ccc(N=Nc2nccs2)c(O)c1	64%	44%	92.9%	54.9%	90%	51.5%	40.3%	86.1%	99.5%	68%	28.6%	51.5%	92.7%	90.8%	41.1%	55.2%	87.9%	44.3%	40%	118%
COc1ccc2c(c1)C(C)Cc1c(Cl)nc(C)nc1N2C (stereo not given)	34%	11.7%	80.7%	19%	-0.792% (active)	43.2%	7.77% (active)	4.64% (active)	78.1%	13.5%	18.4%	-13.3% (active)	39.3%	24.7%	21.9%	14.8%	24%	27%	43.7%	80.1%
N#C/C(C(=O)c1ccccc1)=C1/C(=O)Nc2ccccc21	105%	88.6%	108%	93.2%	113%	95.7%	98.5%	97.3%	95.4%	35.6%	106%	102%	66.9%	98.8%	103%	97.6%	95.6%	94.6%	104%	113%
COc1ccc(C(=O)/C=C/c2ccccn2)c(O)c1	45.1%	41.9%	88.2%	82.4%	56.2%	90.5%	97.1%	49.4%	100%	86.6%	39.7%	72.2%	78.1%	73.1%	87.5%	95.5%	95%	90.8%	-54.9% (active)	90.7%
NC(=O)CC1C=CCC1 (stereo not given)	102%	96%	97.8%	102%	111%	102%	98.3%	93.3%	90.4%	102%	99.5%	96.3%	84.3%	104%	85.5%	98.7%	99.5%	101%	103%	109%
COc1ccccc1S(=O)Nc1ccccc1 (stereo not given)	116%	104%	86.2%	92.5%	100%	100%	98.5%	109%	78.4%	111%	102%	91.4%	87.4%	99.5%	91%	87.2%	96.8%	94.1%	99.4%	114%
Brc1ccc(-c2nnc3c4[nH]ccc4ncn23)cc1	101%	79.9%	101%	44.4%	107%	92.4%	96.1%	102%	109%	102%	88.6%	94.9%	95.6%	95.5%	100%	90.6%	93.3%	72%	85.4%	114%
C=C(C)[C@@H]1CC[C@]2(C(=O)OC)CC[C@]3(C)[C@H](CC[C@@H]4[C@@](C)(CCc5nn[nH]n5)[C@H](C(=C)C)CC[C@]43C)[C@@H]12	0.51% [100 µM] (active)	14.5% [100 µM]	-52% [100 µM] (active)	-76.9% [100 µM] (active)	-78.3% [100 µM] (active)	-23.1% [100 µM] (active)	-35.2% [100 µM] (active)	-65% [100 µM] (active)	-5.16% [100 µM] (active)	-9.37% [100 µM] (active)	6.32% [100 µM] (active)	-16.1% [100 µM] (active)	-77.8% [100 µM] (active)	-5.69% [100 µM] (active)	-26.5% [100 µM] (active)	5.02% [100 µM] (active)	-73.7% [100 µM] (active)	-72.8% [100 µM] (active)	-90.9% [100 µM] (active)	-63% [100 µM] (active)
CCCCOC(=O)c1c(C)[nH]c(/C=C2\N=C(c3ccc[nH]3)C=C2OC)c1C	18.5%	9.48% (active)	-56.5% (active)	-49.7% (active)	-12.6% (active)	19.9%	-61.9% (active)	-36.2% (active)	-12% (active)	-18.6% (active)	-1.74% (active)	1.64% (active)	-20% (active)	26.6%	1.25% (active)	13.9%	-98% (active)	-28% (active)	-65.8% (active)	-14% (active)
CC1(C)CC[C@]2(C(=O)OC(=O)[C@]34CCC(C)(C)C[C@@H]3C3=CC[C@@H]5[C@@]6(C)CCC(=O)C(C)(C)[C@@H]6CC[C@@]5(C)[C@]3(C)CC4)CC[C@]3(C)C(=CC[C@@H]4[C@@]5(C)CCC(=O)C(C)(C)[C@@H]5CC[C@]43C)[C@H]2C1	77.4% [100 µM]	36.4% [100 µM]	81.2% [100 µM]	45.7% [100 µM]	62.6% [100 µM]	63.4% [100 µM]	76.5% [100 µM]	61.6% [100 µM]	69% [100 µM]	77.9% [100 µM]	73.6% [100 µM]	44.8% [100 µM]	15.8% [100 µM]	62.8% [100 µM]	64.6% [100 µM]	36.6% [100 µM]	25% [100 µM]	49.9% [100 µM]	64.6% [100 µM]	81.7% [100 µM]
CCCCCCCCN(CCCCCCCC)CC(O)c1ccc(Cl)c(C)c1Cl (stereo not given)	105%	67.9%	102%	59.1%	87.6%	91.9%	59.6%	94.3%	89.4%	85.2%	80.1%	42.2%	86.8%	93.2%	91.3%	72.9%	101%	89.2%	53.5%	106%
Cc1cc2c(C(C)C)c(O)c(O)c(C=NCc3ccoc3)c2c(O)c1-c1c(C)cc2c(C(C)C)c(O)c(O)c(C=NCc3ccco3)c2c1O	49.1%	9.26% (active)	66.4%	31.8%	58.7%	34.9%	22%	60.2%	80.9%	65.4%	19.5%	31.2%	64.9%	19.8%	25.6%	29.7%	91.7%	67.9%	37%	70.3%
